# For some of these results: Potency and affinity values are given separately.
# Columns and labels:
# Parameters in all cases: scale not given: direction of the effect not stated beside the values
# [1] = biological target: Protein translocase subunit SecA (Escherichia coli (strain K12)) (UniProt P10408); experiment: Assay to Identify E. coli SecA ATPase Inhibitors; assay type: functional; settings: 30 µM
# [2] = biological target: T1, Ubiquitin-activating enzyme e1, putative (Leishmania donovani (strain BPK282A1)) (UniProt E9BSI1); experiment: Leishmania donovani Ubiquitin Activating Enzyme (LdE1); assay type: functional; settings: 30 µM
# T1 sequence (whole entry): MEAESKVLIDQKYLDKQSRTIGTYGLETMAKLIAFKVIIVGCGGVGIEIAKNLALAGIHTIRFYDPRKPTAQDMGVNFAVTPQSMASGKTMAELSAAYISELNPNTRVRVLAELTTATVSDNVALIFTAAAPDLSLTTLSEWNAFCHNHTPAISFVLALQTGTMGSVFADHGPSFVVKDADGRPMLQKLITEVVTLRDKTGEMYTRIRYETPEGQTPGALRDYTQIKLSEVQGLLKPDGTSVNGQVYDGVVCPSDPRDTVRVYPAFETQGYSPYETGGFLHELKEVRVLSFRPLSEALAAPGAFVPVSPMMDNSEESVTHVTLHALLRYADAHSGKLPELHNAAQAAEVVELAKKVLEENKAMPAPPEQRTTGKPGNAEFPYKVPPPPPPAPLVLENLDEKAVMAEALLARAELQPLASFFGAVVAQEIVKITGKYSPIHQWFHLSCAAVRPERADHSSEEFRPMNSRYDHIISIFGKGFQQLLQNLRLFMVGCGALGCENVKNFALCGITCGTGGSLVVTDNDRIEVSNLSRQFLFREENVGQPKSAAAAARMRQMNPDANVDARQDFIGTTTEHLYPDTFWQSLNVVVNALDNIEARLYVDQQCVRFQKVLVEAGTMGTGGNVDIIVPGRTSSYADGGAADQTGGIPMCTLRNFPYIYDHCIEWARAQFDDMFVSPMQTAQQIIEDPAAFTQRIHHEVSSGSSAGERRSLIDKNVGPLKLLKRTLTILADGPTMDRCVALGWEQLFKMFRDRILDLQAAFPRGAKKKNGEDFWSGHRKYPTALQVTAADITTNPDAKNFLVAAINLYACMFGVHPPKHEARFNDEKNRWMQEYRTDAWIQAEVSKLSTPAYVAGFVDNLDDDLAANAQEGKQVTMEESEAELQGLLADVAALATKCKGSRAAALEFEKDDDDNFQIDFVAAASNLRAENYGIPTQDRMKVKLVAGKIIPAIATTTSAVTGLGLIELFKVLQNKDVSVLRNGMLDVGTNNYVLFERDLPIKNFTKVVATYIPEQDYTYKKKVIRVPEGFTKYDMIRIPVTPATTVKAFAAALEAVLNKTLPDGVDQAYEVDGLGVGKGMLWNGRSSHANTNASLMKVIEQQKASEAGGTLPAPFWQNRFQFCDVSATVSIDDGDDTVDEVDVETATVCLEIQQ
# [3] = biological target: Sialic acid-binding Ig-like lectin 9 (Homo sapiens) (UniProt Q9Y336); experiment: Hs-Siglec9 ALPHAscreen SOP 20170721; settings: 10 µM
# Trypanosoma cruzi = experiment: Trypanosoma cruzi phosphomannomutase and mannose-1-phosphate guanylyltransferase assay; assay type: functional; settings: 10 µM
# [4] = biological target: T2, Arginase-2, mitochondrial (Homo sapiens) (UniProt P78540); experiment: in vitro enzyme assay to detect the production of urea directly proportional to the activity of Arginase II; assay type: functional; settings: 33.3 µM; further: in the data most compounds retested in dose-response had high values
# T2 sequence (whole entry): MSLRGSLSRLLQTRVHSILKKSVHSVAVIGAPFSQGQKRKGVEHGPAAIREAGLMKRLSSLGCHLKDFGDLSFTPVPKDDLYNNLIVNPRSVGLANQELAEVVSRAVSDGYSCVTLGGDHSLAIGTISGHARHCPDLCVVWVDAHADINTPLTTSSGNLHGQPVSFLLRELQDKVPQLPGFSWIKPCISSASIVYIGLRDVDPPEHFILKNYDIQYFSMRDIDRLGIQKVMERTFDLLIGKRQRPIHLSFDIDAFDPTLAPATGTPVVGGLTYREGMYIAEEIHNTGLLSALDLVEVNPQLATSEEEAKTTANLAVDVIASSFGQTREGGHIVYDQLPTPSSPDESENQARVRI
# [5] = biological target: T3, Proteasome subunit beta (Trypanosoma cruzi) (UniProt O96673); experiment: Trypanosoma cruzi proteasome chymotrypsin-like activity (TcProtChymo) assay.; further: in the data most compounds retested in dose-response had high values; assay type: functional; settings: 9.37 µM
# T3 sequence (whole entry): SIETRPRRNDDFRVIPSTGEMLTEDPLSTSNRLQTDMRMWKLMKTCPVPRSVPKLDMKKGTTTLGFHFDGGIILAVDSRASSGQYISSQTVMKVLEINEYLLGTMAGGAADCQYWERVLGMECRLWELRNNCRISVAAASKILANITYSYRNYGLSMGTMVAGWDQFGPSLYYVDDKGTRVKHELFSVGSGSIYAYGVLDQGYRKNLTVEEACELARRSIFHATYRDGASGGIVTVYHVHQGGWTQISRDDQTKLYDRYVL
# Homo sapiens = organism: Homo sapiens; experiment: To identify inhibition of the IFN signalling (Jak-Stat) pathway via expression of an eGFP reporter gene under the control of an IFN-stimulated response element (ISRE) containing MxA promoter.; assay type: functional; settings: 30 µM
# [6] = biological target: T4, Tyrosyl-tRNA synthetase, putative (Trypanosoma cruzi (strain CL Brener)) (UniProt Q4DSP6); experiment: Trypanosoma cruzi tyrosyl tRNA synthetase (TcYRS) _High Tyrosine SOP; assay type: functional; settings: 30 µM; further: in the data most compounds retested in dose-response had high values
# T4 sequence (whole entry): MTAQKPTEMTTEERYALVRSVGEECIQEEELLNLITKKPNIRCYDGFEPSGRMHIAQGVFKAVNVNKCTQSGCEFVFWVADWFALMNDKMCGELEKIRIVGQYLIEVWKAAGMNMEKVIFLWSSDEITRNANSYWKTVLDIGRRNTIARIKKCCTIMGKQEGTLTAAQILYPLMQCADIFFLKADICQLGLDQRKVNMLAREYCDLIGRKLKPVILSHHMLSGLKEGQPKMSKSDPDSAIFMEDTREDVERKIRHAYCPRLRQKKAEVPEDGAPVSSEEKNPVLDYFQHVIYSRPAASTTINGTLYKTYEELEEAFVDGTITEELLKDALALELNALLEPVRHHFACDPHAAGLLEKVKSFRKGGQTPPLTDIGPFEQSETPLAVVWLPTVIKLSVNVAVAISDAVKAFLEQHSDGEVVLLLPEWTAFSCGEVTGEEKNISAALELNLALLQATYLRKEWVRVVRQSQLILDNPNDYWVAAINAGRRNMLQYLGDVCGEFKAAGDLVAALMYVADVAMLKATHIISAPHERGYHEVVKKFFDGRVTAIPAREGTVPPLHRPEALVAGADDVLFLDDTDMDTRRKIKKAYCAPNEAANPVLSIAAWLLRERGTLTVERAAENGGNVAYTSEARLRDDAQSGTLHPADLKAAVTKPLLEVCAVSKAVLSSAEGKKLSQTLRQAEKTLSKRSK
# [7] = biological target: T4, Tyrosyl-tRNA synthetase, putative (Trypanosoma cruzi (strain CL Brener)); experiment: Trypanosoma cruzi tyrosyl tRNA synthetase (TcYRS) SOP; assay type: functional; settings: 30 µM
# [8] = biological target: Chromo domain-containing protein 1 (Saccharomyces cerevisiae (strain ATCC 204508 / S288c) (Baker's yeast)) (UniProt P32657); experiment: ScCHD-1 Enzyme Inhibition Assay; assay type: functional; settings: 30 µM; further: in the data most compounds retested in dose-response had high values
# Chromo domain-containing protein 1 (Saccharomyces cerevisiae (strain ATCC 204508 / S288c) (Baker's yeast)), sequence (P32657 whole entry, the tested form may be a part): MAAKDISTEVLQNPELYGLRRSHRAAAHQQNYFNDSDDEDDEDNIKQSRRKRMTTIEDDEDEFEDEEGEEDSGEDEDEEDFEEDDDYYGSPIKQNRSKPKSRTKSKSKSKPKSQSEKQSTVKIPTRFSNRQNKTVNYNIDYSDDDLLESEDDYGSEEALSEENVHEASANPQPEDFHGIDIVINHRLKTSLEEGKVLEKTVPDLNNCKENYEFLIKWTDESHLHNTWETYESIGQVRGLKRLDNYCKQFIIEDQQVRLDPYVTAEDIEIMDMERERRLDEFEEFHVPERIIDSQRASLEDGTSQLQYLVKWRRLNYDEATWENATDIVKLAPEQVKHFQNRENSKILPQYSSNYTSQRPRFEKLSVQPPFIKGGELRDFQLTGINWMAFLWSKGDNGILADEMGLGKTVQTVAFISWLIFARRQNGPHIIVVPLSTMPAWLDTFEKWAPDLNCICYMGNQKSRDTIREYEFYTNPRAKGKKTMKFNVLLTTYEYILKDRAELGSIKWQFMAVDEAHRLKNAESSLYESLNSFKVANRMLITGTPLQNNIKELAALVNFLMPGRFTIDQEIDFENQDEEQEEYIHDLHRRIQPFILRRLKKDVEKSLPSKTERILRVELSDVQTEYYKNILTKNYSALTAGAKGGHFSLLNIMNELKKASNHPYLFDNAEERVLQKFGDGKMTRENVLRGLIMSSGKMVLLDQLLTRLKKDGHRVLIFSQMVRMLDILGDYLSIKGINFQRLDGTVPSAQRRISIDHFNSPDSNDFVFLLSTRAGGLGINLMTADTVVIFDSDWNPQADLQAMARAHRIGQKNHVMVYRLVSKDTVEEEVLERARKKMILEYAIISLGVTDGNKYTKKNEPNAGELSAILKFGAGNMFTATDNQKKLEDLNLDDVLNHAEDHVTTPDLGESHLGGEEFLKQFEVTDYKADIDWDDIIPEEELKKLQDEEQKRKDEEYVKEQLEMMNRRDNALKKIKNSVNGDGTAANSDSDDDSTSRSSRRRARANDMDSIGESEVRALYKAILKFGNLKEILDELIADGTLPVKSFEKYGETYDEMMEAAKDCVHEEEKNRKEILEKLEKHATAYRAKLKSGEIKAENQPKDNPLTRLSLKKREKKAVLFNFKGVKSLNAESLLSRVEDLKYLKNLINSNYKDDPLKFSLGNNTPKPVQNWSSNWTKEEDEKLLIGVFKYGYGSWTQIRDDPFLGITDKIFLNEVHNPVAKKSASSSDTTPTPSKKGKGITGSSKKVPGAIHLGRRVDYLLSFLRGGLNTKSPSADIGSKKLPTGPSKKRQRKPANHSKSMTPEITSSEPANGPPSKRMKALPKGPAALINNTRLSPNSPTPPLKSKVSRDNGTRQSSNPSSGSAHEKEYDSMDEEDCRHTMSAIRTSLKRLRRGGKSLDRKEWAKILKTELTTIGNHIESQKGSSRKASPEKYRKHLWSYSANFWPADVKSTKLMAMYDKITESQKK
# Sialic acid-binding Ig-like lectin 9 (Homo sapiens), sequence (Q9Y336 whole entry): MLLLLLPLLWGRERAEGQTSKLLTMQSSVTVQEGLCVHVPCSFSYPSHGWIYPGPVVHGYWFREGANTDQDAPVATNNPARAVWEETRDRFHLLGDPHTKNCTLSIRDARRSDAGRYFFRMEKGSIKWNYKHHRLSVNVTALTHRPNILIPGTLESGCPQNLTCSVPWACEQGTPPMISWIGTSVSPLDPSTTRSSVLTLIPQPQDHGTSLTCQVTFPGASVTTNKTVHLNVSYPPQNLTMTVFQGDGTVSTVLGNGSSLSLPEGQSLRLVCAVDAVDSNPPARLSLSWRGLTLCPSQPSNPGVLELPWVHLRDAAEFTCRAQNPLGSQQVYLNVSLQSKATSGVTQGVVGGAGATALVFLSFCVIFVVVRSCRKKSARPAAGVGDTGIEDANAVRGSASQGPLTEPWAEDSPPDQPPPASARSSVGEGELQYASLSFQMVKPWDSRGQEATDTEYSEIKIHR
# Protein translocase subunit SecA (Escherichia coli (strain K12)), sequence (P10408 whole entry): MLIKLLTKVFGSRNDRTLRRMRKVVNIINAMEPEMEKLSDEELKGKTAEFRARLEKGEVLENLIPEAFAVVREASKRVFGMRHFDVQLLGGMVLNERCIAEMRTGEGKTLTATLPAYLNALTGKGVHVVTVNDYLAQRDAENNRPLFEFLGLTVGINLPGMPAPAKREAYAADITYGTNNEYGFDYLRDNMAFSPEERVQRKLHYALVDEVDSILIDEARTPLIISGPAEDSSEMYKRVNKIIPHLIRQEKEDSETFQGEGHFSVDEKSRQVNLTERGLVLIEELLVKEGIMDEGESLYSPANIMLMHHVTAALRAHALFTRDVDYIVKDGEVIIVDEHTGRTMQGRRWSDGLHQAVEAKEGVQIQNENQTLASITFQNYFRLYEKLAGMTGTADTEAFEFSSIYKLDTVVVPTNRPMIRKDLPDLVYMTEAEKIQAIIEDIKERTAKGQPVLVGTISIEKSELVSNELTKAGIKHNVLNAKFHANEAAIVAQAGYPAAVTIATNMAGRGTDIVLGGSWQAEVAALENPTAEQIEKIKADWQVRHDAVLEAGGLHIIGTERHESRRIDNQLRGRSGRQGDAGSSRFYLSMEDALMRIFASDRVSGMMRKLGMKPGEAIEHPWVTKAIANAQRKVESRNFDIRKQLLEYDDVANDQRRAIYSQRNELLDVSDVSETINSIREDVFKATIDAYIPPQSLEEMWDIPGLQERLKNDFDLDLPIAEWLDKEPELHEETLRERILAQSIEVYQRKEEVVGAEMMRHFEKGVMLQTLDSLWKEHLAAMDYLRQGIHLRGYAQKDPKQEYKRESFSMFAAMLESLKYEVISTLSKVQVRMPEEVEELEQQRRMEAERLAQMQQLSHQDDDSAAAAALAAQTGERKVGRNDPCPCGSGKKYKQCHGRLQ
smiles,measurement,setting,value
O=C(c1cccnc1)N1CCn2nnc(COc3cccnc3)c2C1,Percent Effect,[1],-4.23%
same,Percent Effect,[2],1.3%
same,Percent Effect,[3],-1.59%
same,Percent Effect,Trypanosoma cruzi,-6.13%
same,Percent Effect,[4],4.45%
same,Percent Effect,[5],14%
same,Percent Effect,Homo sapiens,-1.63%
same,Percent Effect,[6],7.89%
same,Percent Effect,[7],7.69%
same,Percent Effect,[8],2.46%
Cc1ccc(Cl)cc1N1CCC(CNC(=O)CCn2ccnc2)C1 (centres undefined),Percent Effect,[1],-4.06%
same,Percent Effect,[2],5.13%
same,Percent Effect,[3],-8.73%
same,Percent Effect,Trypanosoma cruzi,10.8%
same,Percent Effect,[4],2.05%
same,Percent Effect,[5],12.2%
same,Percent Effect,Homo sapiens,9.72%
same,Percent Effect,[6],12.9%
same,Percent Effect,[7],22.9%
same,Percent Effect,[8],-4.33%
Cc1[nH]/c(=N\C(=O)c2csc(NC3CC3)n2)sc1C,Percent Effect,[1],-5.11%
same,Percent Effect,[2],8.11%
same,Percent Effect,[3],-0.99%
same,Percent Effect,Trypanosoma cruzi,-1.84%
same,Percent Effect,[4],-1.75%
same,Percent Effect,Homo sapiens,10.7%
same,Percent Effect,[6],11.2%
same,Percent Effect,[7],14.6%
same,Percent Effect,[8],14.5%
COc1ccc(CC(=O)N2CCCC(n3cc(C)cn3)C2)cc1F (centres undefined),Percent Effect,[1],-2.21%
same,Percent Effect,[2],-2.67%
same,Percent Effect,[3],3.32%
same,Percent Effect,Trypanosoma cruzi,0.201%
same,Percent Effect,[4],2.66%
same,Percent Effect,[5],4.16%
same,Percent Effect,Homo sapiens,3.46%
same,Percent Effect,[6],2.63%
same,Percent Effect,[7],2.56%
same,Percent Effect,[8],-4.37%
Cc1ccccc1S(=O)(=O)N1CCCCC1c1ccn[nH]1 (centres undefined),Percent Effect,[1],1.53%
same,Percent Effect,[2],9.33%
same,Percent Effect,[3],-8.62%
same,Percent Effect,Trypanosoma cruzi,-7.5%
same,Percent Effect,[4],0.443%
same,Percent Effect,[5],13.3%
same,Percent Effect,Homo sapiens,19.3%
same,Percent Effect,[6],0%
same,Percent Effect,[7],7.5%
same,Percent Effect,[8],-21.7%
CN(C)c1cc2c(nn1)CCN(C(=O)Cc1noc3ccccc13)C2,Percent Effect,[1],-0.898%
same,Percent Effect,[2],0%
same,Percent Effect,[3],-2.79%
same,Percent Effect,Trypanosoma cruzi,6.85%
same,Percent Effect,[4],2.87%
same,Percent Effect,[5],-0.427%
same,Percent Effect,Homo sapiens,-24.3%
same,Percent Effect,[6],4.31%
same,Percent Effect,[7],-1.21%
same,Percent Effect,[8],-2.37%
CC(C)c1nn(C)c(N2CCOCC2)c1CNCCS(C)(=O)=O,Percent Effect,[1],-1.81%
same,Percent Effect,[2],0%
same,Percent Effect,[3],0.36%
same,Percent Effect,Trypanosoma cruzi,1.22%
same,Percent Effect,[4],4.92%
same,Percent Effect,[5],-0.427%
same,Percent Effect,Homo sapiens,-17%
same,Percent Effect,[6],0.478%
same,Percent Effect,[7],1.21%
same,Percent Effect,[8],1.65%
COc1cccc2c1OCC(C(=O)NC1CCN(S(C)(=O)=O)CC1)C2 (centres undefined),Percent Effect,[1],-2.9%
same,Percent Effect,[2],16.2%
same,Percent Effect,[3],3.48%
same,Percent Effect,Trypanosoma cruzi,3.59%
same,Percent Effect,[4],12.2%
same,Percent Effect,[5],18.7%
same,Percent Effect,Homo sapiens,16.9%
same,Percent Effect,[6],5.85%
same,Percent Effect,[7],17.1%
same,Percent Effect,[8],93.6%
Cc1cc(CN2CCCC2c2noc(C)n2)no1 (centres undefined),Percent Effect,[1],3.19%
same,Percent Effect,[2],2.67%
same,Percent Effect,[3],5.36%
same,Percent Effect,Trypanosoma cruzi,-2.41%
same,Percent Effect,[4],3.99%
same,Percent Effect,[5],6.7%
same,Percent Effect,Homo sapiens,2.71%
same,Percent Effect,[6],0.526%
same,Percent Effect,[7],-2.56%
same,Percent Effect,[8],-6.2%
CN(C)C(=O)[C@@H]1CCO[C@@H]2CCN(Cc3ccc4c(c3)OCO4)C[C@@H]21,Percent Effect,[1],-3.73%
same,Percent Effect,[2],11.7%
same,Percent Effect,[3],-6.65%
same,Percent Effect,Trypanosoma cruzi,7.5%
same,Percent Effect,[4],-4.86%
same,Percent Effect,[5],10.9%
same,Percent Effect,Homo sapiens,0.999%
same,Percent Effect,[6],3.68%
same,Percent Effect,[7],2.56%
same,Percent Effect,[8],2.41%
CN1[C@@H](C(=O)NCC2CC2)C[C@@H]2CN(Cc3ccco3)C[C@@H]21,Percent Effect,[1],-3.17%
same,Percent Effect,[2],19.5%
same,Percent Effect,[3],-3.11%
same,Percent Effect,Trypanosoma cruzi,-6.57%
same,Percent Effect,[4],3.65%
same,Percent Effect,[5],19.5%
same,Percent Effect,Homo sapiens,13.8%
same,Percent Effect,[6],5.8%
same,Percent Effect,[7],10%
same,Percent Effect,[8],-4.24%
COc1ccc(CNCC2CCN(CC(C)O)CC2)c2ccccc12 (centres undefined),Percent Effect,[1],-1.39%
same,Percent Effect,[2],-10.3%
same,Percent Effect,[3],5.63%
same,Percent Effect,Trypanosoma cruzi,5.73%
same,Percent Effect,[4],6.97%
same,Percent Effect,[5],0.939%
same,Percent Effect,Homo sapiens,31.9%
same,Percent Effect,[6],4.31%
same,Percent Effect,[7],18.1%
same,Percent Effect,[8],-4.71%
Cc1ccc(-c2cc(CN3CCCC(Cn4cncn4)C3)on2)cc1 (centres undefined),Percent Effect,[1],-6.67%
same,Percent Effect,[2],7.79%
same,Percent Effect,[3],-2.07%
same,Percent Effect,Trypanosoma cruzi,-1.68%
same,Percent Effect,[4],1.84%
same,Percent Effect,[5],4.39%
same,Percent Effect,Homo sapiens,28%
same,Percent Effect,[6],0%
same,Percent Effect,[7],4.71%
same,Percent Effect,[8],-3.73%
Cc1ccc(S(=O)(=O)N2CCOc3ccccc32)cc1C(N)=O,Percent Effect,[1],-0.964%
same,Percent Effect,[2],10.3%
same,Percent Effect,[3],-14.2%
same,Percent Effect,Trypanosoma cruzi,-4.79%
same,Percent Effect,[4],-2.87%
same,Percent Effect,[5],10.5%
same,Percent Effect,Homo sapiens,34.9%
same,Percent Effect,[6],0.478%
same,Percent Effect,[7],8.43%
same,Percent Effect,[8],17.3%
